High-throughput results (PubChem)
SNCA viab count: cell viability loss counter-screen; HEK-293-SNCA-luc viability, GF-AFC fluorescence, 24 h; Potency, µM (titrated, usually from 57.1 µM), most hits filed as cytotoxic; hit rate 0.12% among 150,000; AID 1671193; note: nearly all actives have a fitted effect of over 30% in size
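HEK-293-SNCA-luc cells (1500/well) plated 24 h, then exposed 24 h to a dilution series; GF-AFC added 30 min at 37C, fluorescence 405/540 nm; normalised to medium-only and DMSO wells, Hill fit.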
KDM5B inhibitor: KDM5B demethylase inhibition; KDM5B demethylase, FDH-coupled NADH fluorescence (FDH is formaldehyde dehydrogenase); Potency, µM (top dose mostly 57.7 µM), hits mostly inhibitors; hit rate 2.6% among 220,000; note: nearly all actives have a fitted effect of over 70% in size
Target sequence (Q9UGL1 whole entry, looked up): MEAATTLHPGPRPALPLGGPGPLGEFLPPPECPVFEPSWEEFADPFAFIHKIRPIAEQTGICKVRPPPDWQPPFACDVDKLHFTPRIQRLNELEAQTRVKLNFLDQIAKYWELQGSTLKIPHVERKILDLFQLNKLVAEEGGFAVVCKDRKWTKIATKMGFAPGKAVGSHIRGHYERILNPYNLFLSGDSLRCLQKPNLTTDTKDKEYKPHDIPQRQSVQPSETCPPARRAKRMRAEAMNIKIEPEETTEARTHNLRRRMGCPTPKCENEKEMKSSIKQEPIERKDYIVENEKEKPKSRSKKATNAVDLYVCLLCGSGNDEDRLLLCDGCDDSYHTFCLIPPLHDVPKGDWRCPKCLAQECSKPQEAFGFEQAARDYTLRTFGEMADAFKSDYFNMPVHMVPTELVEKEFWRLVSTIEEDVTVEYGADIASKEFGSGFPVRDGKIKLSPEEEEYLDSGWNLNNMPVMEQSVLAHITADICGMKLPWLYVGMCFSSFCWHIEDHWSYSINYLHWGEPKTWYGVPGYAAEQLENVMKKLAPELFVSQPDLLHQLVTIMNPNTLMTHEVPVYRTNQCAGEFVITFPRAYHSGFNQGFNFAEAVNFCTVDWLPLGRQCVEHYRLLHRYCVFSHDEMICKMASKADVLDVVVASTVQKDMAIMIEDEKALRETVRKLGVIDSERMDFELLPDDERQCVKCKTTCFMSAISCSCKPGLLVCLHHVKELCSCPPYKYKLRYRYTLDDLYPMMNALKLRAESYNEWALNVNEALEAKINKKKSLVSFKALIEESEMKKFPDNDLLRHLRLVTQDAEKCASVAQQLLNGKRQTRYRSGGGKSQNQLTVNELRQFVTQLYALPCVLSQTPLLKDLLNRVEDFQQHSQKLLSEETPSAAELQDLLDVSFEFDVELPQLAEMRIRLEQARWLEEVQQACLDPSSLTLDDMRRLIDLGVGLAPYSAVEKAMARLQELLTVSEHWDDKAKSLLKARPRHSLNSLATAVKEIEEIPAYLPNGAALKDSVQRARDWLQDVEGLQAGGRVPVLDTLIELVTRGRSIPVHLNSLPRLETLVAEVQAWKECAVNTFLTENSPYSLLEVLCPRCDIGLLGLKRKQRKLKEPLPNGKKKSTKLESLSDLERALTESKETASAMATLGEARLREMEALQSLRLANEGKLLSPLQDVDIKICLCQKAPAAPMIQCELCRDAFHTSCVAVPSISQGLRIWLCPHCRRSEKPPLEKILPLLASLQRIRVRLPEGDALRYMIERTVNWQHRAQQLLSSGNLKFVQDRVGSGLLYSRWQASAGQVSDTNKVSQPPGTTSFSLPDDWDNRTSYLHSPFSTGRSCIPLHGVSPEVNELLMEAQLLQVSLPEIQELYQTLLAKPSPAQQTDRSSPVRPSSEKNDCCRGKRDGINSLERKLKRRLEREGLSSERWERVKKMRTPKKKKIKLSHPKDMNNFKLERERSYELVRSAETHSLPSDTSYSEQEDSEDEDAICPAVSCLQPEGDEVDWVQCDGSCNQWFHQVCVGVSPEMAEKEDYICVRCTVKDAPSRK
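KDM5BΔAP (200 nM final) in 50 mM HEPES pH 7.5, 0.01% Tween-20 was preincubated 10 min at RT with compound over a concentration range. Substrate mix (H3K4me3 12.5 µM, α-KG 25 µM, Fe²⁺, ascorbate, NAD⁺, FDH) was added, and NADH fluorescence change over 30 min gave dose-response curves.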
SNCA expr inh: inhibitors of alpha-synuclein (SNCA) gene expression; HEK-293 SNCA-luciferase knock-in, luminescence, 24 h; Potency, µM (series often up to 57.2 µM), hits mostly inhibitors; hit rate 0.17% among 140,000; AID 1671194; note: nearly all actives have a fitted effect of over 45% in size
IP6K1 inh: IP6K1 kinase inhibition | activity change, % (series mostly up to about 58 µM) | hit rate 0.81% among 140,000 | Q92551 | IP6K1 kinase, ADP-Glo luminescence, 2 h; hits give low values | AID 1645851; in the data active = activity change below about -25%
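ADP-Glo luminescence measures ADP made by human IP6K1 during a 2 h RT reaction with ATP/IP6 (mix at 1.3 mM/130 uM); top library doses 57.5 and 19.1 uM final.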
IP6K1 inh cnf: human IP6K1 inhibition, confirmatory; shares compounds with IP6K1 inh; hit rate 13% among 1,200; Potency, µM (titrated, usually from 49 µM), usual class: inhibitors; recombinant IP6K1 kinase, ADP-Glo luminescence, 2 h; note: nearly all actives have a fitted effect of over 65% in size
Hits are given with their value; n = inactive; u = inconclusive; x = not tested or not shown; [ ] = dose if it differs, or a comment. A selection: hits, their analogues and other compounds. The true share with any hit is near 3%. Unless noted, calls come from the whole dose curve; as a rule, active = well fitted curve in the direction sought with a large enough effect; inconclusive = small, poorly fitted or top-dose-only effect, or another doubt; inactive = no such curve, though single readings can be large; an effect the other way counts as inactive or inconclusive.

SMILES | SNCA viab count | KDM5B inhibitor | SNCA expr inh | IP6K1 inh | IP6K1 inh cnf
COc1ccccc1CC(=O)N1CC2(CCN(C)CC2)c2cc(OC)c(OCc3ccccc3)cc21 | n | n | n | n | x
Cc1ncsc1CCC(=O)N1C[C@@H](c2ccccc2)[C@@H]2[C@H]1C1CCN2CC1 | n | n | u | n | x
COc1cc2c(cc1OCC1CC1)NC(=O)C21CCN(C(=O)c2cccnc2)CC1 | n | n | n | -25 | n
COc1ccc([C@@H]2CN(C(=O)Cc3nonc3C)[C@@H]3C4CCN(CC4)[C@@H]32)cc1 | n | n | n | -38 | n
C[C@@H]1C[C@@H](O)[C@]2(O)O[C@@H]3C[C@@]4(C=O)C(CC[C@@H]5C4CC[C@]4(C)[C@@](O)(C6=CC(=O)OC6)CC[C@]54O)C[C@H]3OC2O1 (stereo not given in full) | u | x | x | n | x
COc1ccc(S(=O)(=O)NC[C@H]2C[C@@H]3CCN2C[C@@H]3CN2CCC(Cc3ccccc3)CC2)cc1 | u | n | u | n | x
COc1cc(C)[nH]c(=O)c1CNC(=O)c1c(C)n([C@H](C)C2CCOCC2)c2ccccc12 | n | x | x | n | x
O=C(CCn1cccn1)N1C[C@H](c2cccc(F)c2F)[C@@H]2[C@H]1C1CCN2CC1 | n | n | n | -33 | n
c1ccc2c(c1)OCC(C1=NCCN1)O2 (stereo not given) | u | x | n | -44 | n
N#Cc1cn([C@@H]2O[C@H](CO)[C@H](O)[C@@H]2O)c2ncnc(N)c12 | n | x | x | -27 | 10µM
O=C1c2ccccc2C(=O)C1C(=O)C(c1ccccc1)c1ccccc1 | n | x | n | -28 | u
OCC1CN(C2CCC2)CC12CCNCC2 (stereo not given) | n[12.5 µM] | n | n | n | x
CC[C@]1(O)CC[C@H]2[C@@H]3CCC4=CCCC[C@@H]4[C@H]3CC[C@@]21C | n | x | n | -28 | u
COP(=S)(OC)SCN1C(=O)c2ccccc2C1=O | n | x | n | -37 | 18µM
CN(C(=O)C(c1ccccc1)c1ccccc1)[C@H](CN1CC[C@H](O)C1)c1ccccc1 | n | x | x | n | x
N[C@@H](Cc1ccc(Oc2cc(I)c(O)c(I)c2)c(I)c1)C(=O)O | n | x | n | -54 | u
CN(C)[C@@H]1C(=O)C(C(N)=O)=C(O)[C@@]2(O)C(=O)C3=C(O)c4c(O)ccc(Cl)c4[C@@](C)(O)C3C[C@@H]12 (stereo not given in full) | n | x | x | n | x
COc1cc2c(cc1OCc1ccccc1)NC(=O)C21CCN(c2cnccn2)CC1 | n | 32µM | n | -29 | u
COc1ccc([C@@H]2CN(C(=O)Nc3ccc(C)cc3)[C@@H]3C4CCN(CC4)[C@@H]32)cc1 | n | n | n | n | x
Ic1ccc(CN2CCNCC2)cc1 | x | n | x | x | x
CN1CCN(C(=O)Cc2c[nH]c3ncc(-c4ccccc4Oc4ccccc4)cc23)CC1 | n | 40µM | n | -28 | n
COc1cc2c(cc1Oc1ccccc1)NC(=O)C21CCN(Cc2ccccc2)CC1 | n | n | u | n | x
